Assay results taken from PubChem BioAssay (NCATS).
Results filed as inconclusive are left out. The call rests on the fitted dose curve; in most records, active means well fitted inhibition curve with a large enough effect; inconclusive means small, poorly fitted or top-dose-only effect; inactive means no such curve, though single readings can be large or run the other way.

Test: Primary qHTS for small molecule stabilizers of the endoplasmic reticulum resident proteome: Secreted ER Calcium Modulated Protein (SERCaMP) assay (AID 1508630)
Conditions: SH-SY5Y GLuc-SERCaMP (Gaussia luciferase released on ER calcium loss) secretion, thapsigargin, luminescence; series mostly up to 38.4 µM; activity change, negative = inhibition: at the top concentration
In short: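 The SH-SY5Y reporter protocol was run at 3 concentrations up to 38.3 uM (primary) or 11 concentrations (follow-up): 16 h compound, 100 nM thapsigargin for 4 h, then extracellular luciferase luminescence.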
On the % scale 0 is the no-effect control and ±100 the full control effect.

Activity change, negative = inhibition, inactive:
COCCn1c(=O)c(-c2ccc(OC)cc2)nc2cnc(Nc3ccccc3)nc21 24.7%
CN(C)Cc1ccccc1-c1cncnc1Nc1ccc(F)cc1 -16.1%
N#Cc1cccc(NC(=O)N2CC3(CCN(C(=O)c4cnccn4)CC3)C2)c1 1.27%
COc1ccc(C(=O)N2CCC3(CCCN(c4ccc(-c5ccccc5)cc4)C3)CC2)cc1 19.7%
N#CCCn1c(=O)cnc2cnc(Nc3ccccc3)nc21 -22.1%
O=C(c1ccncc1)N1CCC[C@@]2(CCN(Cc3cc(C(F)(F)F)cc(C(F)(F)F)c3)C2)C1 46.4%
Cn1cccc1C(=O)N1CCC[C@@]2(CCN(c3cccc(-c4ccccc4)c3)C2)C1 -1.54%
N#Cc1ccc(CN2CCC3(CC2)CCN(C(=O)c2cnccn2)CC3)cc1 5.76%
CCNc1ncc2nc(-c3cccs3)c(=O)n(-c3ccc(OC)cc3)c2n1 32.1%
c1cncc(-c2nc(NCCN3CCOCC3)c3ccccc3n2)c1 -13.9%
O=C(Nc1cccc(F)c1)N1CCC2(CC1)CCN(C(=O)c1ccncc1)CC2 25.7%
O=C(Oc1ccccc1)N1CCC[C@@]2(CCN(c3ccccc3)C2)C1 14%
CC(=O)N1CCC2(CC1)CCN(c1ccccc1)CC2 17.7%
O=C(c1ccco1)N1CCC2(CCCN(c3cccc(-c4ccccc4)c3)C2)CC1 -17.9%
O=C(Oc1ccccc1)N1CCC2(CC1)CCN(c1ccccn1)CC2 -22.9%
O=C(c1csnn1)N1CCC2(CCCN(c3ccccn3)C2)CC1 22%
Cc1cccc(CNc2cc(-c3ccccc3C)ncn2)c1 -12.9%
O=S(=O)(c1ccccc1)N1CCC2(CCCN(Cc3ccccc3)C2)CC1 22.3%
COc1ccc(C(=O)N2CCC3(CCCN(c4ccncc4)C3)CC2)cc1 13.2%
O=C(c1ccncc1)N1CCC2(CCN(Cc3cc(C(F)(F)F)cc(C(F)(F)F)c3)CC2)CC1 -27.8%
O=c1c(CCc2ccccc2)nc2cnc(Nc3ccccc3)nc2n1Cc1cccs1 14.5%
O=S(=O)(c1ccccc1)N1CCC2(CCCN(c3ccccc3)C2)CC1 6.43%
Cc1noc(C)c1C(=O)N1CCC2(CCCN(c3ccccn3)C2)CC1 25.7%
Cn1cccc1C(=O)N1CCC2(CCCN(Cc3nccs3)C2)CC1 -9.06%
O=C(c1ccco1)N1CCC2(CCN(Cc3cc(C(F)(F)F)cc(C(F)(F)F)c3)CC2)CC1 -3.76%
Cn1cccc1C(=O)N1CCC2(CCCN(C(=O)Nc3cccc(C#N)c3)C2)CC1 -6.84%
CC(=O)N1CCC2(CCN(Cc3ccc(C#N)cc3)CC2)CC1 3.82%
O=C(c1ccncc1)N1CCC2(CCCN(c3ncccn3)C2)CC1 16%
O=C(c1cnccn1)N1CCC2(CCCN(c3ccncc3)C2)CC1 -14.5%
N#CCCn1c(=O)c(-c2cccs2)nc2cnc(Oc3ccccc3)nc21 23.7%
O=C(c1cccc(F)c1)N1CCC2(CC1)CCN(c1ccccn1)CC2 -16.2%
O=C(Nc1cccc(F)c1)N1CC2(CCN(C(=O)c3ccncc3)CC2)C1 12.8%
O=C(c1ccco1)N1CCC2(CC1)CCN(c1ccccn1)CC2 -3.72%
COCCn1c(=O)c(-c2cccs2)nc2cnc(OCc3ccccc3)nc21 11.6%
O=C(Nc1cccc(F)c1)N1CCCC2(CCN(C(=O)c3ccco3)CC2)C1 -1.35%
O=C(Nc1ccccc1)N1CCCC2(CCN(C(=O)c3cccc(F)c3)CC2)C1 6.73%
O=C(c1cnccn1)N1CCC2(CC1)CCN(c1cccc(-c3ccccc3)c1)CC2 -20.1%
O=C(c1cccc(F)c1)N1CCC2(CCCN(c3ccccc3)C2)CC1 7.74%
O=S(=O)(c1ccccc1)N1CCC2(CCCN(c3ccncc3)C2)CC1 -25.2%
